The values below come from PubChem BioAssay AID1863 (Southern Research Specialized Biocontainment Screening …, 2009).

About 480 (0.16%) of roughly 300,000 compounds were called active.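 How the source made its calls: active means inhibition over 29.93%, a cutoff 3 SD above the screen mean, later confirmed by dose response; inconclusive means inhibition over 29.93% but no dose response follow-up; inactive means inhibition at most 29.93% or unconfirmed.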 Not all results are given here. Entries with a potency or affinity are not part of this list.

This assay in a line: inhibitors of PhoP regulon expression, primary screen, Salmonella Typhimurium, GFP reporter (AID 1863).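 Further: 0% = low Mg2+ inducing control and 100% = high Mg2+ repressing control.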 The settings on record: S. Typhimurium PhoP-regulated promoter GFP reporter, 4 h; at 50 µM; stronger effect = higher value.
`CNC(=O)c1cn(-c2ccc(Cl)cc2)c(=O)c2ccccc12`: the inhibition (commonly the drop in the measured response relative to a control, in per cent) is -7.59% (inactive). For `CO[C@@H]1[C@@H](OC(N)=O)[C@@H](O)C(Oc2ccc3c(O)c(NC(=O)c4ccc(O)c(CC=C(C)C)c4)c(=O)oc3c2C)OC1(C)C` (stereo partly specified) the value was 12.3% (inactive); for `Cc1c(O)ccc2c(O)c(NC(=O)c3ccc4c(c3)CCC(C)(C)O4)c(=O)oc12`, -3.81% (inactive).

For the molecule `CCC1=C(c2ccc(C)cc2)S(=O)(=O)N=C1N1CCC(C(=O)NCCCN2CCCCC2)CC1`, the inhibition was -2.43% (inactive). Consider `COc1ccc(-n2nc3cc(N)c(Br)cc3n2)cc1`, for which the inhibition is -2.59% (inactive). With `Nc1cccc2nsnc12`, the inhibition was -14.7% (inactive).

Consider `CCOC(=O)CCCNC(=O)CSc1nnc(-c2ccccc2)c(-c2ccccc2)n1`, for which the inhibition is -8.06% (inactive). For the molecule `COC(=O)c1c(C)[nH]c(O)c1C=Nc1ccc(Oc2ccccc2)cc1`, the inhibition was -5.37% (inactive). In the case of `CO[C@H]1C=CO[C@@]2(C)Oc3c(C)c(O)c4c(O)c(c5c(nc6cc(C)ccn65)c4c3C2=O)NC(=O)C(C)=CC=C[C@H](C)[C@H](O)[C@@H](C)[C@@H](O)[C@@H](C)[C@H](OC(C)=O)[C@@H]1C` it was -3.25% (inactive); in that of `CC(/C=C/c1ccccc1F)=N\NC(=O)c1cccc(F)c1`, 3.59% (inactive); in that of `O=S(=O)(NCC1CCCO1)c1ccc(NS(=O)(=O)c2ccc(F)cc2)cc1` (stereo unspecified), 0.92% (inactive). On to `N#C/C(=C(/O)CSc1ncn[nH]1)c1nc2ccccc2[nH]1`, for which the inhibition is 6.19% (inactive). `Fc1ccccc1/C=N/Nc1ccc(Cl)nn1`: the inhibition was -8.24% (inactive). `Cc1ccccc1/C=N/Nc1ccc(Cl)nn1`: the inhibition was 1.24% (inactive).

On to `C=CCN=C1CC(C)(C)C(C(=O)OC)C(O)=C1C(=O)CCC` (stereo unspecified), for which the inhibition is -0.51% (inactive). For `COc1ccc(Cc2nnc(Nc3ccc(C)cc3)o2)cc1OC` the value was 1.4% (inactive). In the case of `O=S(=O)(c1ccc2c(c1)OCCO2)N1CCN(Cc2ccc3c(c2)OCO3)CC1` it was -0.33% (inactive). Regarding `CN1/C(=C\C=N\O)C(C)(C)c2ccccc21`, the inhibition was -8.82% (inactive). For `COc1cc(CNCCc2ccc(F)cc2)ccc1OCc1ccc(Cl)nc1` the value was 23.3% (inactive); for `COc1ccccc1CNCc1ccc(C)cc1`, 8.2% (inactive). In the case of `c1csc(CNCc2ccncc2)c1` it was -5.07% (inactive); in that of `Fc1ccc(CNCc2ccccc2Cl)cc1`, 5.07% (inactive).

As to `Brc1ccc(CNCc2cccs2)cc1`, the inhibition is 10.4% (inactive). In the case of `COc1ccccc1CNC(=S)NCc1ccc(F)cc1`, the inhibition is -5.45% (inactive). Turning to `COc1ccc(NC(=O)COC(=O)CCCc2c[nH]c3ccccc23)cc1`, the inhibition is -12.1% (inactive). Take `Cc1cc(C)n(C(=O)Cn2nc(C)c(Cl)c2C)n1`: the inhibition is 3.42% (inactive).

`O=C(c1ccccc1F)N1CCN(S(=O)(=O)c2ccc3c(c2)OCCO3)CC1`: the inhibition was 6.03% (inactive). In the case of `Cc1c(NC(=O)CSc2nnnn2-c2ccc(F)cc2)c(=O)n(-c2ccccc2)n1C` it was -6.82% (inactive); in that of `O=C1NC(C(F)(F)F)(C(F)(F)F)N=C2SC=CN12`, -6.31% (inactive). For the molecule `O=c1[nH]nc(-c2ccc(F)cc2)cc1Cc1ccc(F)cc1`, the inhibition was -10.7% (inactive). For `O=C(Nc1cccc(Cl)c1)Nc1ccnc(-c2cccnc2)n1` the value was 5.1% (inactive); for `CCOC(=O)N1CCN(Cc2cc(Cl)c3cccnc3c2O)CC1`, -0.11% (inactive).

Regarding `Oc1c(CN2CCN(c3ccccc3)CC2)cc(Br)c2cccnc12`, the inhibition is 4.78% (inactive). As to `Oc1c(CN2CCN(c3ccccn3)CC2)cc(Cl)c2cccnc12`, the inhibition is 20.1% (inactive). For `O=C(Oc1c(CN2CCOCC2)cc(Cl)c2cccnc12)c1ccc(F)cc1` the value was 29.7% (inactive). In the case of `CCCNC(=O)Nc1ccc(F)c(Cl)c1` it was -2.59% (inactive); in that of `COc1ccc(CNc2nc(NCc3ccc(OC)cc3)n(S(C)(=O)=O)n2)cc1`, -5.9% (inactive). In the case of `Cc1c(NC(=O)/C(C#N)=C/c2ccccc2)c(=O)n(-c2ccccc2)n1C` it was 0.82% (inactive); in that of `CCc1ccc2nc(N)sc2c1`, 1.27% (inactive); in that of `Cc1[nH]cnc1C(=O)N/N=C/c1ccc([N+](=O)[O-])s1`, 4.75% (inactive).

As for `O=C(N/N=C/c1ccc([N+](=O)[O-])s1)c1ccccc1`, the inhibition is -2.83% (inactive).

In the case of `Cc1cc(C(=O)N/N=C/c2ccc(C)s2)n[nH]1`, the inhibition is 11.3% (inactive). For `O=C(N/N=C/c1ccc(Cl)s1)C(O)c1ccccc1` (stereo unspecified) the value was -4.15% (inactive). `O=C(CSc1nnc(-c2ccccn2)o1)Nc1ccccc1`: the inhibition is -5.62% (inactive).

On to `CCc1ccccc1NC(=O)c1cc(-c2cccs2)on1`, for which the inhibition is -12.5% (inactive). `COC(=O)c1cc(N=C(N)N=C(N)N)cc(C(=O)OC)c1`: the inhibition was -9.38% (inactive).

Turning to `O=c1c2ccccc2nc2c3ccccc3c(Cl)nn12`, the inhibition was 4.87% (inactive).

Turning to `Cc1ccc(OCCC(=O)OCC(=O)Nc2cc(C)cc(C)c2)cc1`, the inhibition was -5.06% (inactive).

In the case of `Cc1cc(NC(=O)COC(=O)C2=COCCO2)c([N+](=O)[O-])cc1C`, the inhibition is -7.57% (inactive). As to `COCc1ccc(O)c2ncccc12`, the inhibition is -1.56% (inactive). For `Oc1ccc(CNc2ccccc2)c2cccnc12` the value was 5.74% (inactive).

Turning to `Oc1cc2c(cc1CN1CCc3ccccc3C1)OCO2`, the inhibition is -4.04% (inactive). Regarding `Oc1ccc(CN2CCN(c3ccccc3)CC2)c2cccnc12`, the inhibition is -1.49% (inactive). In the case of `Cc1ccccc1NCc1ccc(O)c2ncccc12`, the inhibition was -2.12% (inactive). In the case of `COCc1cc(CN2CCN(C)CC2)c(O)c2ncccc12` it was 6.95% (inactive). For `COc1ccccc1N1CCN(Cc2ccc(O)c3ncccc23)CC1` the value was 18.9% (inactive); for `Oc1ccc(CN2CCC(Cc3ccccc3)CC2)c2cccnc12`, 10.7% (inactive).

For `CC(=O)Nc1ccc(S(=O)(=O)NC(C)C(=O)NC(C)c2ccccc2)cc1` (stereo unspecified), the inhibition is -5.32% (inactive). For the molecule `Cc1ccccc1OCC(=O)NC(=S)Nc1ccccc1N1CCN(S(C)(=O)=O)CC1`, the inhibition is -1.77% (inactive). In the case of `CC1=C(C(=O)OC(C)C)C(c2ccsc2)NC(=O)N1C` (stereo unspecified) it was -5.45% (inactive).

Take `Cc1ccc(S(=O)(=O)NCCC(=O)NCC(=O)Nc2c(C)cccc2C)cc1C`: the inhibition was -4.98% (inactive). In the case of `Cc1nc2ccccc2n1CCCOc1ccccc1` it was 5.12% (inactive); in that of `OC(COc1ccc(Cl)cc1)CN1CCC(Cc2ccccc2)CC1` (stereo unspecified), -10.4% (inactive). As for `CC1(C)CCC(=O)C=C1Nc1ccc(F)c(Cl)c1`, the inhibition is -5.11% (inactive). As to `CCC(CC)C1=NN2C(=N)/C(=C/c3ccc(OC(=O)c4ccco4)cc3)C(=O)N=C2S1`, the inhibition was -9.8% (inactive). With `C=CCN(c1ccccc1)S(=O)(=O)c1cccc(C(=O)N2CC(C)CC(C)C2)c1` (stereo unspecified), the inhibition is -1.91% (inactive). For `CCCOc1ccc(C(C)(O)CN2CCOCC2)cc1` (stereo unspecified) the value was 6.65% (inactive). Consider `Oc1ccc(CN2CCCCC2)c2cccnc12`, for which the inhibition is 8.92% (inactive). For `CCOC(=O)C1CCN(Cc2ccc(O)c3ncccc23)CC1` the value was 6.23% (inactive); for `CN(Cc1ccccc1)S(=O)(=O)c1ccccc1[N+](=O)[O-]`, 6.63% (inactive). Turning to `CCn1cc(C(=O)NC(C)C)c(=O)c2cc(F)c(N3CCN(C(=O)c4ccco4)CC3)cc21`, the inhibition was 3.82% (inactive). Turning to `COc1ccccc1NC(=S)N1CCN(c2ccccc2F)CC1`, the inhibition is -4.74% (inactive). Turning to `CCn1cc(C(=O)O)c(=O)c2cnc(N3CCN(C(=S)Nc4ccccc4Cl)CC3)nc21`, the inhibition is 14.7% (inactive).

For the molecule `COc1ccc(CCNC(=O)C(C(=O)c2ccc(F)cc2)n2ccccc2=O)cc1OC` (stereo unspecified), the inhibition was 7.45% (inactive).

With `Cc1cc(C)n(CCNS(=O)(=O)c2ccc(C)c(C)c2)n1`, the inhibition was 5.17% (inactive). For `CC(C)(C)NC(=O)NC(=O)CSc1ncn[nH]1` the value was 4.4% (inactive); for `O=C(NC(=S)NNC(=O)c1cc2ccccc2cc1O)c1ccco1`, -4.81% (inactive); for `O=C(NNC(=O)c1ccccc1O)c1ccco1`, 4.25% (inactive). Turning to `O=C1CC(c2cc([N+](=O)[O-])ccc2Cl)c2c(ccc3ccccc23)N1` (stereo unspecified), the inhibition was -8.09% (inactive).

On to `COc1cccc(/C=C/C(=O)OCC(=O)Nc2ccccc2Sc2ccccc2)c1`, for which the inhibition was 14.5% (inactive). As for `COC(=O)C1=CO[C@@H](OC2OC(CO)C(O)C(O)C2O)[C@@H]2[C@@H](C)[C@@H](O)C[C@H]12` (stereo partly specified), the inhibition was -2.72% (inactive). Regarding `Cc1ccc(C)c(/C(O)=C2/C(=O)C(=O)N(CCN3CCOCC3)C2c2ccc(C)o2)c1` (stereo unspecified), the inhibition is 3.28% (inactive). Consider `Cc1ccc(S(=O)(=O)Oc2ccc(/C=N/NC(=O)c3nn(C)cc3Cl)cc2)cc1`, for which the inhibition was 1.65% (inactive). For `Cc1ccccc1NC(=O)Cn1nc(-c2ccc(Cl)s2)ccc1=O` the value was -3.56% (inactive); for `O=C(c1cnc2n(c1=O)CCS2)N1CCN(C(c2ccccc2)c2ccc(Cl)cc2)CC1` (stereo unspecified), 3.09% (inactive); for `O=C(O)/C=C/c1ccc([N+](=O)[O-])o1`, 23.2% (inactive).

As for `O=C1CN(/N=C/c2ccc([N+](=O)[O-])o2)C(=O)N1`, the inhibition is -5.89% (inactive). For `COc1ccc2nc(Nc3ccc4c(c3)OCO4)sc2c1` the value was 14% (inactive); for `CC(C)CN(C(=O)COC(=O)CCCc1nc2ccccc2s1)c1c(N)n(Cc2ccccc2)c(=O)[nH]c1=O`, -9.27% (inactive).

For `O=C(NCCCc1ccccc1)c1ccc(-n2cncn2)c([N+](=O)[O-])c1`, the inhibition is 2.7% (inactive).

As to `O=c1[nH]cc(O)c(=O)[nH]1`, the inhibition was 6.24% (inactive). Consider `O=c1[nH]cc(-c2ccccc2)c(=O)[nH]1`, for which the inhibition is -0.675% (inactive).

`O=[N+]([O-])c1ccccc1/C=N/n1c(C2CCCCC2)n[nH]c1=S`: the inhibition is 8.51% (inactive). With `c1ccc(-n2c3ccccc3c3ccccc32)cc1`, the inhibition is -2.33% (inactive).

Turning to `Cn1c(-c2ccccc2)c(CCO)c2ccccc21`, the inhibition is -0.97% (inactive). In the case of `O=C(CN(Cc1ccc(Br)cc1)S(=O)(=O)c1ccccc1)NCC1CCCO1` (stereo unspecified) it was -5.51% (inactive).
